# Hits are enriched below; roughly 1.5% of the tested compounds scored in any of these assays.
# uPA surface inh = qHTS for Inhibitors of Cell Surface uPA Generation; cell surface uPA generation assay, qHTS; AID 540303, 2011; Potency, µM (titrated, usually from 38.3 µM), inactives show at the top dose activity change, negative = inhibition, hits mostly inhibitors; 330,000 tested, 0.31% active; active = well fitted inhibition curve with a large enough effect; inconclusive = small, poorly fitted or top-dose-only effect; inactive = no such curve, though single readings can be large or run the other way; tested in mouse RAW 264.7 cells; note: potency is the fitted concentration of half-maximal effect; % is set by controls: 0 for no effect and ±100 for the full control effect; nearly all actives have a fitted effect of over 55% in size
# Nrf2 ARE act = qHTS of Nrf2 Activators. AREc32 ARE-luciferase reporter (MCF7-derived line), luminescence, 24 h. Potency, µM (doses to about 46.1 µM), for the others: top-dose activation, usual class: activators. 410,000 tested, 0.31% active. AID 624171, 2012; note: potency is the fitted concentration of half-maximal effect; % of control where 0% means no effect; nearly all actives have a fitted effect of over 65% in size
#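 Nrf2 activation is followed as ARE-luciferase induction in the AREc32 line after one day of compound treatment; luminescence is read with Steady-Glo.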
# IL-2 act = qHTS of IL-2 Activators | IL-2 activation reporter assay, cell-based qHTS; stimulated with anti-CD3/CD4/CD28 beads; in transgenic mouse T cells | activation, % (series mostly up to about 46 µM) | 360,000 tested, 0.065% active; in the data active = activation above about 50%; inconclusive = mostly about 30% to 49%; note: 0% is about no effect
#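 EGFP and DsRed fluorescence is measured by plate cytometry in unstimulated transgenic mouse T cells exposed to compound for 60 minutes, then stimulated 18 hours at 37 degrees C with anti-CD3/anti-CD4 beads plus anti-CD28.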
# a7 integrin act = qHTS for Activators of Integrin-Mediated Alleviation for Muscular Dystrophy. alpha7betagal myoblasts, beta-gal FDG fluorescence, 48 h. Potency, µM (series often up to 38.3 µM), for inactives: at the top dose activation, usual class: activators. 350,000 tested, 0.064% active. AID 624291, 2012;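 note: potency is the fitted concentration of half-maximal effect; 100% = response of the positive control SU9516; nearly all actives have a fitted effect of over 60% in size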
#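 alpha7betagal+/- myoblasts (passage 13, 250/well) treated 48 h at 37C with compounds at 1:260 dilution of DMSO stock. Lysed, then beta-galactosidase activity read as FDG fluorescence (ex 480/em 540) after 30 min, with pre-read for autofluorescence.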
# ALOX12 inh = Primary qHTS assay for inhibitors of human arachidonate 12S-lipoxygenase (ALOX12): Round 2; AID 1671190, 2021; Polyunsaturated fatty acid lipoxygenase ALOX12 (Homo sapiens), P18054; purified 12hLO, xylenol orange hydroperoxide absorbance; Potency, µM (highest dose often 108 µM), for inactives: at the top dose activity change, negative = inhibition, most hits filed as inhibitors; 580,000 tested, 1.1% active; note: potency is the fitted concentration of half-maximal effect; % is set by controls: 0 for no effect and ±100 for the full control effect
# Target sequence (P18054 whole entry, looked up): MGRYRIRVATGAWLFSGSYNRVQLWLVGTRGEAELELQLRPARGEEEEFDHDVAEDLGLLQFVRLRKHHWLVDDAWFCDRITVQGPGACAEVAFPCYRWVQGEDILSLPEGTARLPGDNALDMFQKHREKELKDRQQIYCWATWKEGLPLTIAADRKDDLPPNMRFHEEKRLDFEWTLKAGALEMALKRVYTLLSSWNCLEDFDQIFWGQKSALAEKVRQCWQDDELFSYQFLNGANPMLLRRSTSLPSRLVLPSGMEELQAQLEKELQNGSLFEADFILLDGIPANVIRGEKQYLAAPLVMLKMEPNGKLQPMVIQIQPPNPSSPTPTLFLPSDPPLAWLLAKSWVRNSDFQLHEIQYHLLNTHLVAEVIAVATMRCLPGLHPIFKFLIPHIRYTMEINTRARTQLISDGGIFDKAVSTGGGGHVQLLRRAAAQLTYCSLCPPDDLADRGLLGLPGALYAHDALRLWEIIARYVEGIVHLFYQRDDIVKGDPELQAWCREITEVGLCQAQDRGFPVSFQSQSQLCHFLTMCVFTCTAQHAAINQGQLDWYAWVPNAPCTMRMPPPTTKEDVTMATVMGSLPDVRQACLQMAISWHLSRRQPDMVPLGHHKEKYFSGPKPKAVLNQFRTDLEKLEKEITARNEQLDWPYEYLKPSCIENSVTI
#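 Purified human 12hLO at 150 nM in 25 mM Hepes, 0.01% Triton X-100, pH 7.0, preincubated 15 min at room temperature with compound. Reaction started with 40 uM arachidonic acid, 30 min at room temperature. Hydroperoxide measured by Fe-xylenol orange, 573/405 nm absorbance ratio.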
# Numbers without * were called inactive; ? = inconclusive; . = no result given; [ ] = another dose, or the depositor's remark. Unless noted, calls come from the whole dose curve; as a rule, active = well fitted curve in the direction sought with a large enough effect; inconclusive = small, poorly fitted or top-dose-only effect, or another doubt; inactive = no such curve, though single readings can be large; an effect the other way counts as inactive or inconclusive.
SMILES,uPA surface inh,Nrf2 ARE act,IL-2 act,a7 integrin act,ALOX12 inh
CC(=O)c1ccc(NS(=O)(=O)c2cccc(C(=O)Nc3ccccc3C(=O)O)c2)cc1,9.0%,-0.7%,-0.5,6.4%,31.6µM*
CN(Cc1ccccc1)S(=O)(=O)c1ccc(NC(=S)NC(=O)C(C)(C)C)cc1,7.7%,0.3%,-3.2,-1.2%,35.5µM*
Clc1cccc(-c2nc3ccccn3c2Nc2ccc3c(c2)OCCO3)c1,.,1.7%,.,.,6.31µM*
Cc1cc(SCc2ccccc2F)nc2ccccc12,.,.,.,.,8.1%
COc1ccc(/C=C2/C(=O)N(Cc3ccccc3)N=C2C)cc1,0.7%,-0.6%[9.22 µM],-0.5,7.9%,-37.7%
COCCCN1C(=O)CC[C@H]2CN(C(=O)c3cn(C)c(=O)[nH]c3=O)CC[C@H]21,.,.,.,.,15.3%
Cc1ccc(-c2nc(CC(=O)NCCc3ccccc3F)cs2)o1,.,.,.,.,-33.9%
C=CCOc1ccc(/C=C2/C(=O)ON=C2C)cc1OC,0.4%,-0.1%,-0.2,-16.9%,17.8µM*
Cc1cc(Cl)cc2c(C=O)c(C(C)(C)C)[nH]c12,.,.,.,.,13.3%
Nc1ccccc1C=C1Cc2ccccc2C1=O,-11.7%,2.82µM*,0.3,2.4%,-9.0%
O=C(NCCC1CCN(Cc2ccccc2)CC1)C1CCCN(c2ncnc3nc[nH]c23)C1 (configuration not stated),.,.,.,.,2.1%
COc1ccc(-c2cnc3c(NC=O)cc(-c4cc(OC)c(OC)c(OC)c4)cn23)cc1OC,.,4.8%,-1.0,.,-9.3%
CCCC[n+]1c2ccccc2cc2ccccc21,0.1%,3.2%,-3.5,-53.6%,8.91µM*
CCN(CC)CCNC(=S)NC(=O)c1cn(-c2ccccc2)nc1-c1ccc(OC)cc1,?,3.6%,-0.5,-51.9%,44.7µM*
CCOc1ccc(-n2nnnc2CNC(=O)Nc2ccc(C)c(C)c2)cc1,.,.,.,.,-6.0%
COc1ccccc1-c1nc(SCc2cc(=O)n3c4c(sc3n2)CCCC4)n[nH]1,.,.,.,.,27.3%
CC(/C=N/NC(=O)Cc1cccs1)=C\c1ccco1,-1.2%,14.1µM*,-0.9,-15.8%,?
Cc1ccc(Cn2cc(-c3ccncc3)cc2C(=O)N2CCCCCC2)cc1,.,.,.,.,-11.5%
O=C(Nc1ccccc1C(=O)O)c1ccc(NC(=O)C2CC2)cc1,7.94µM*,-1.0%,-4.1,-21.1%,33.6%
Cn1cc(C(=O)N2CCC(F)(c3nc(-c4ccncc4)no3)CC2)cn1,.,.,.,.,26.9%
O=C(OCC(=O)N1CCN(C(=O)c2ccco2)CC1)c1cc(-c2ccc(Cl)c(Cl)c2Cl)nc2ccccc12,-8.0%,-0.2%,0.1,-34.4%,10.6%
CCCC(=O)Nc1ccccc1NC(=O)c1ccc(OCC)cc1,11.6%,-0.7%,1.3,11.2µM*,-2.5%
CCNC(=O)N1CCc2c(sc3ncnc(NCC)c23)C1,.,.,.,.,0.1%
Cc1cccc(-c2noc(CCC(=O)NCc3ccco3)n2)c1,.,5.7%,-2.9,-21.1%[7.66 µM],-14.2%
CCc1c(C)sc(NC(=S)Nc2nc(C)cc(C)n2)c1C(=O)OC,-7.6%,0.5%,-1.0,1.2%,22.4µM*
SMILES,uPA surface inh,Nrf2 ARE act,IL-2 act,a7 integrin act,ALOX12 inh
Cc1cc(Cl)ccc1OC(C)C(=O)Nc1ccc(C(=O)Nc2ccccc2C(=O)O)cc1 (configuration not stated),-6.6%,-1.6%,-1.7,11.2%,50.1µM*
CN1CC2(CCCN(C(=O)CCc3ccncc3)CC2)OC1=O (configuration not stated),.,.,.,.,6.1%
O=C1Nc2ccc(-c3ccc(Cl)cc3)cc2C(=O)N2CCN(C(=O)c3cccnc3)C[C@H]12,.,.,.,.,17.2%
Cc1ccccc1-c1nc2scc(CCNC(=O)C(=O)Nc3c(C)cccc3C)n2n1,.,.,.,.,-2.6%
CNC(=O)NC(=O)COC(=O)c1ccc2c(=O)n3c(nc2c1)CCCCCC3,.,.,.,.,-3.7%
CCOCc1cnc(C)nc1NCC(=O)c1c(C)[nH]c2ccc(OC)cc12,1.7%,-0.7%,-1.6,19.2%,12.6µM*
CCCn1c(N)c(N(CCOC)C(=O)c2cccnc2OCC)c(=O)[nH]c1=O,.,.,.,.,15.8µM*
CCOc1ccc(C2CCCN2S(=O)(=O)CCN(C)S(=O)(=O)c2ccc(F)cc2)cc1 (configuration not stated),.,.,.,.,-7.3%

# From PubChem
